Hit rate of the full screen: of about 360,000 compounds, about 17,000 (4.7%) were called active. Roughly 5% stayed inconclusive and do not appear here. Cut-off read from the data, not from the text of the source: active = activity change below about -50%; inconclusive = mostly about -30% to -49%; inactive = weaker than that. What follows is part of a selection rich in actives, with near analogues and random picks from the rest.
experiment: qHTS for Inhibitors of Inflammasome Signaling: IL-1-beta AlphaLISA Primary Screen; conditions: THP-1 LPS/ATP IL-1B secretion, 16 h; at 57.5 µM, hits give low values
Method in brief: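 THP-1 cells pretreated 1 hr with compounds (up to 57.5 uM final), then stimulated with LPS (250 ng/mL final) plus ATP (1.25 mM final); secreted IL-1B measured by AlphaLISA after 16 hr, decreased signal indicating inhibition.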
% is set by controls: 0 for no effect and ±100 for the full control effect.

Structure (SMILES)	activity change
CCCCCC1CCC(c2nnc(SCC(C)=O)o2)CC1 (centres undefined)	0.218% (inactive)
CCc1nc2c(=O)[nH]cnc2o1	-0.15% (inactive)
COc1ccc(N(C)C(=O)CCS(=O)(=O)c2cccc3nsnc23)cc1	-11.5% (inactive)
Cc1ccc2oc(=O)ccc2c1	12.6% (inactive)
COc1ccc(/C=C2/CCCc3ccccc3C2=O)cc1	0% (inactive)
COc1ccc(C)cc1S(=O)(=O)NC1CCCCC1	-4.98% (inactive)
CCCCn1c(N)c(N(CC(C)C)C(=O)c2ccc(-n3c(C)ccc3C)cc2)c(=O)[nH]c1=O	-61.6% (active)
COc1ccc(C(=O)N2CCCN(C)CC2)c(OC)c1	33.4% (inactive)
CN1CCN(Cc2c(O)ccc3c2oc(=O)c2ccccc23)CC1	-65.7% (active)
COc1cc(OC)cc(C(=O)NCCCn2ccnc2)c1	20.1% (inactive)
C=CCn1c(CCNC(=O)c2ccccc2F)nnc1SCC(=O)Nc1ccc(OC)cc1	0.328% (inactive)
COc1ccccc1-c1n[nH]nc1C1=CC(=O)CC(C)(C)C1	-12.1% (inactive)
O=C1/C(=C\c2cccnc2)CN(Cc2ccccc2)C/C1=C\c1cccnc1	-107% (active)
CCN(CC)CCN(C(=O)c1cccc([N+](=O)[O-])c1)c1nc2ccc(OC)cc2s1	-20.4% (inactive)
CCOc1ccc(NC(=O)CN(C)C(=O)CSc2ccccc2)cc1OCC	5.24% (inactive)
CC(C)(C)S(=O)N1Cc2cc(C(=O)NCCCN3CCOCC3)nc(-c3cccc(-c4cc5ccccc5o4)c3)c2[C@H]1CCO (some centres undefined)	-27.7% (inactive)
COc1ccc(Br)cc1/C=N/Nc1ccc(S(=O)(=O)Nc2ccccc2C(=O)O)cc1[N+](=O)[O-]	0% (inactive)
Cc1ccc(-c2ccc(CN3C(C(C)C)C(=O)N(Cc4cn(CCC5OCCO5)nn4)CCS3(=O)=O)cc2)cc1 (centres undefined)	14.8% (inactive)
c1ccc2c(NCC3CCCO3)nc(-c3ccncc3)nc2c1 (centres undefined)	-27.3% (inactive)
CC(C)(C)NC(=O)c1cc(NC(=O)c2ccco2)cc(NC(=O)c2ccco2)c1	3.33% (inactive)

Structure (SMILES)	activity change
COc1cccc2sc(N(CCCN(C)C)C(=O)CCS(=O)(=O)c3ccccc3)nc12	-103% (active)
O=C(CN1CCN(c2ccc(O)cc2)CC1)Nc1ccc(-c2ccccc2)cc1	12.4% (inactive)
CCOC(=O)c1nnn(CC(=O)Nc2cccc(F)c2)c1C(=O)OCC	-64.5% (active)
COC(=O)c1c(C)oc(C)c1S(=O)(=O)Nc1ccc(C(C)C)cc1	5.75% (inactive)
COc1cc(NC(=O)C2=C(C)OCCS2)c(Cl)cc1C(=O)NCCCN1CCCC(C)C1 (centres undefined)	-28.6% (inactive)
NC(=O)C1CCN(C(=O)CC2C(=O)NCCN2Cc2cccc(Oc3ccccc3)c2)CC1 (centres undefined)	-6.56% (inactive)
COc1ccccc1NC(=O)Nc1nc(CC(=O)Nc2ccccc2F)cs1	-1.21% (inactive)
O=C(CC1NCCc2ccccc21)Nc1cccc(Cl)c1 (centres undefined)	-29.8% (inactive)
C=CCOc1ccc(/C=C/C(=O)OC(C)C(=O)Nc2ccc(NC(C)=O)cc2)cc1 (centres undefined)	-0.196% (inactive)
CCN1CCN(C(=O)CN(C)S(=O)(=O)c2ccc3ccccc3c2)CC1	20.4% (inactive)
CN(C)C(=O)c1coc2nc3ccccc3nc12	25.5% (inactive)
COc1ccc(-c2nc3ccc(Br)cn3c2Cc2ccc(C)cc2)cc1OC	-15.5% (inactive)
COc1ccc(C2CC(c3cccs3)=Nc3ccccc3S2)cc1OC (centres undefined)	-56.2% (active)
CCOC(=O)[C@]12CCCC=C1N(CCC1=CCCCC1)C(=O)[C@H](CC(=O)N1CCSCC1)C2	15.1% (inactive)
COc1ccc(-c2coc3c(C(=O)NC(C)C)cccc23)c(C)c1	-10.6% (inactive)
O=C(COC(=O)CCc1c[nH]c2ccccc12)Nc1cccc(Cl)c1	8.98% (inactive)
O=C(COC(=O)Cc1ccccc1F)NCCc1ccccc1	6.36% (inactive)
O=C(NCc1cccnc1)c1cc(C2CCCN(C(=O)C3CCCCC3)C2)on1 (centres undefined)	-24.1% (inactive)
C[C@@H]1CN([C@@H](C)CO)S(=O)(=O)c2ccc(-c3ccc(C(=O)N(C)C)cc3)cc2O[C@@H]1CN(C)Cc1ccccc1C(=O)O	23.1% (inactive)
COc1ccc(-c2ccc(CN3C(C(C)C)C(=O)N(Cc4cn(CC5CCCCC5)nn4)CCS3(=O)=O)cc2)cn1 (centres undefined)	-2.84% (inactive)

Structure (SMILES)	activity change
CC1=NOC(=O)/C1=C\c1ccccc1	11.9% (inactive)
FC(F)(F)Oc1ccc(NC(=S)NCc2ccccc2)cc1	-95% (active)
CSc1ccccc1NC(=O)CN(C)CC(=O)Nc1ccc(Cl)cc1[N+](=O)[O-]	-0.613% (inactive)
C[C@H]1CN([C@@H](C)CO)C(=O)CCCn2cc(nn2)CO[C@@H]1CN(C)S(=O)(=O)c1ccccc1C#N	4.98% (inactive)
COC(=O)c1ccccc1Oc1c(F)c(F)nc(N2CCOCC2)c1F	5.09% (inactive)
CN(C)c1ccc(/C=C/C(=O)c2ccc(O)cc2)cc1[N+](=O)[O-]	-97.8% (active)
COC(C[C@H](O)CC(=O)[C@@H](C)OCc1ccccc1)OC	-16.6% (inactive)
Cc1ccc(CN2CC(N3CCC(Cc4ccccc4)CC3)CS2(=O)=O)cc1 (centres undefined)	-19.7% (inactive)
O=C1[C@@H](c2ccccc2)[C@@H](c2ccccc2)N1c1cccnc1	-68.8% (active)
CCOC(=O)c1c(S(=O)(=O)NCC(=O)Nc2ccc(C)cc2)c(C)n(C)c1C	-6.41% (inactive)
N#C/C(=C/c1cccc([N+](=O)[O-])c1)c1nnc2n1CCCCC2	-112% (active)
CCOC(=O)CSc1nnc(CNc2ccc(F)cc2)o1	3.99% (inactive)
COc1ccc(Cl)cc1-n1c(=S)sc2c(=O)n(-c3ccc(F)cc3)c(SCC(=O)O)nc21	14.4% (inactive)
CS(=O)(=O)N1CCN(c2ccc(C(=O)NC3C4CC5CC(C4)CC3C5)cc2[N+](=O)[O-])CC1 (centres undefined)	5.99% (inactive)
CCCc1nc2ccccc2n1C(C)C(=O)NC(C)(C)C (centres undefined)	29% (inactive)
Cn1c(-c2ccco2)nc2cc3ccccc3cc21	-69.2% (active)
O=C(Nc1cccc2ccccc12)c1[nH]c(-c2ccccc2)c2c1C(=O)N(C1CC1)C2=O	-16.9% (inactive)
CNN/C(N=Cc1ccc([N+](=O)[O-])s1)=N\S(=O)(=O)c1cc(C)c(Cl)cc1SCc1ccccc1	-7.5% (inactive)
CCOC(=O)c1c(NC(=S)SC)sc(C(=O)N2CCc3ccccc3C2)c1C	1.46% (inactive)

Source: PubChem BioAssay AID743279 (National Center for Advancing Translational Sciences (NCATS), 2014)
